Measured values as given in PubChem BioAssay (NCATS).
Inconclusive results are not listed. Entries that show only a call come without a potency. Active and inactive are the calls of the source. Calls come from the whole dose curve; as a rule, active = well fitted curve in the direction sought with a large enough effect; inconclusive = small, poorly fitted or top-dose-only effect, or another doubt; inactive = no such curve, though single readings can be large; an effect the other way counts as inactive or inconclusive. Positions of bridges follow the written chain, without caps; N, C: chain ends. Non-standard residues stand in square brackets, D forms with d. Residues, ends and D or L forms follow the SMILES beside them. ξ: configuration not given here. *: point of attachment. Octanoyl(6-Me) = CCC(C)CCCCC(=O)*; ξThr(3R) = C[C@@H](O)C(N)C(=O)O; dDab = NCC[C@@H](N)C(=O)O; Dab = NCC[C@H](N)C(=O)O

How the values were obtained:
[1] = NS1 protein of Zika virus - qHTS assay to identify small molecule inhibitors in human HEK 293 cells (AID 1347053); settings: HEK293 ZIKV MR766 infection, NS1 TR-FRET, 24 h; series mostly up to 46.1 µM; note: nearly all actives have a fitted effect of over 55% in size
Method in brief: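 In this cell-based screen, HEK 293 cultures received compound for one hour before Zika MR766 at MOI = 0.5. NS1 was quantified 24 hours later by TR-FRET, normalized to virus-free wells and infected wells.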

[2] = qHTS of pediatric cancer cell lines to identify multiple opportunities for drug repurposing: Primary screen for TC32 cells (AID 1347089); settings: TC32 Ewing sarcoma viability, CellTiter-Glo luminescence, 48 h; series mostly up to 45.8 µM; note: nearly all actives have a fitted effect of over 60% in size
Method in brief: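 Luminescent CellTiter-Glo read-out of metabolically active TC32 cells after 48 h compound exposure. Primary: MIPE 11-point, 0.78 nM–46 µM; NPC 8-point, 0.59 nM–46 µM. Confirmatory: 11-point dilutions.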

[3] = qHTS of pediatric cancer cell lines to identify multiple opportunities for drug repurposing: Primary screen for DAOY cells (AID 1347090); settings: DAOY medulloblastoma viability, CellTiter-Glo luminescence, 48 h; series mostly up to 46 µM; note: nearly all actives have a fitted effect of over 55% in size
Method in brief: (§1)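 Cell viability, CellTiter-Glo luminescence; 500-1,000 cells/well, 8- or 11-point titration, 48 h compound exposure at 37 degrees C, 5% CO2. Controls: DMSO neutral, bortezomib 2.3 µM final as positive.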

[4] = qHTS of pediatric cancer cell lines to identify multiple opportunities for drug repurposing: Primary screen for SJ-GBM2 cells (AID 1347091); settings: SJ-GBM2 viability, CellTiter-Glo luminescence, 48 h; series mostly up to 46 µM
Method in brief: as §1

[5] = qHTS of pediatric cancer cell lines to identify multiple opportunities for drug repurposing: Primary screen for SK-N-MC cells (AID 1347093); settings: SK-N-MC viability, CellTiter-Glo luminescence, 48 h; series mostly up to 46 µM
Method in brief: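 Metabolically active cells were quantified by ATP-dependent luminescence (CellTiter-Glo, 15 min at room temperature) following 48 h treatment. Cells had been plated at 500-1,000 per well and settled for 5 h beforehand.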

[6] = qHTS of pediatric cancer cell lines to identify multiple opportunities for drug repurposing: Primary screen for A673 cells (AID 1347092); settings: A673 Ewing sarcoma viability, CellTiter-Glo ATP luminescence, 48 h; series mostly up to 46 µM; note: nearly all actives have a fitted effect of over 45% in size
Method in brief: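 A673 cells (500-1,000 cells/well in growth media) were pre-incubated 5 h at 37 degrees C, then exposed to compounds for 48 h. Viability was read as CellTiter-Glo luminescence; concentration-response curves came directly from the primary screen.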
Potency is the fitted concentration of half-maximal effect.

Structure (SMILES)	Potency [1]	Potency [2]	Potency [3]	Potency [4]	Potency [5]	Potency [6]
Cc1cc(C(=O)NOCCO)c(Nc2ccc(I)cc2F)n(C)c1=O	inactive	inactive	inactive	inactive	662 nM (active)	
CC(C)c1cc(C(C)C)c(CC(=O)NS(=O)(=O)Oc2c(C(C)C)cccc2C(C)C)c(C(C)C)c1	inactive	inactive		11800 nM (active)		
CCC(C)CCCCC(=O)N[C@@H](CCN)C(=O)NC(C(=O)N[C@H](CCN)C(=O)N[C@@H]1CCNC(=O)C([C@@H](C)O)NC(=O)[C@@H](CCN)NC(=O)[C@@H](CCN)NC(=O)[C@@H](CC(C)C)NC(=O)[C@H](Cc2ccccc2)NC(=O)[C@H](CCN)NC1=O)[C@@H](C)O (stereo partly drawn) ({Octanoyl(6-Me)}-[Dab][ξThr(3R)][dDab][dDab][Dab]F[dL][dDab][dDab][ξThr(3R)]; lactam 4-C)	inactive	inactive	inactive		inactive	inactive
CCNC(=O)Nc1ccc(-c2nc3c(c(N4CCOC[C@H]4C)n2)CCN(C2COC2)C3)cc1	inactive	3300 nM (active)		743 nM (active)	209 nM (active)	1480 nM (active)
CS[C@H]1SC[C@@H]2C(=O)N(C)[C@H](C(C)C)C(=O)OC[C@H](NC(=O)c3cnc4ccccc4n3)C(=O)N[C@H](C)C(=O)N(C)[C@@H]1C(=O)N(C)[C@H](C(C)C)C(=O)OC[C@H](NC(=O)c1cnc3ccccc3n1)C(=O)N[C@H](C)C(=O)N2C	16.6 nM (active)	9.3 nM (active)	7.4 nM (active)		1.3 nM (active)	2.3 nM (active)
CN1[C@H]2CC(OC(=O)[C@@H](CO)c3ccccc3)C[C@H]1[C@H]1O[C@H]12 (stereo partly specified)	inactive	inactive		inactive		
